Holding throughout (test): PBM; 200 nM protein, PBS
Settings in all cases: dsDNA, one strand shown

The target of assay [1] is CRX (Homo sapiens, UniProt O43186 26-111).
Assay [2] has as its target HOXA7 (Homo sapiens, UniProt P31268 116-202).
Assay [3] concerns the target CRX (Homo sapiens, UniProt O43186 26-111, E42D).
Assay [4] concerns the target HOXA7 (Homo sapiens, UniProt P31268 116-202, W177C).
For assay [5], the target named is CRX (Homo sapiens, UniProt O43186 26-111, R41L).
Assay [6] addresses MSX2 (Homo sapiens, UniProt P35548 130-214, R199I).
Assay [7] deals with MSX2 (Homo sapiens, UniProt P35548 130-214).
Assay [8] has as its target PROP1 (Homo sapiens, UniProt O75360 56-141).
Assay [9] concerns the target PROP1 (Homo sapiens, UniProt O75360 56-141, R99H).
For assay [10], the target named is VAX1 (Homo sapiens, UniProt Q5SQQ9 86-172).
The target in assay [11] is PROP1 (Homo sapiens, UniProt O75360 56-141, F88S).
In assay [12] the target is MSX2 (Homo sapiens, UniProt P35548 130-214, F161Y).
Assay [13] deals with VAX1 (Homo sapiens, UniProt Q5SQQ9 86-172, T142I).
For assay [14], the target named is VAX1 (Homo sapiens, UniProt Q5SQQ9 86-172, K157R).
In assay [15] the target is T1, PAX4 (Homo sapiens, UniProt O43316 9-242, R200K).
T1 sequence: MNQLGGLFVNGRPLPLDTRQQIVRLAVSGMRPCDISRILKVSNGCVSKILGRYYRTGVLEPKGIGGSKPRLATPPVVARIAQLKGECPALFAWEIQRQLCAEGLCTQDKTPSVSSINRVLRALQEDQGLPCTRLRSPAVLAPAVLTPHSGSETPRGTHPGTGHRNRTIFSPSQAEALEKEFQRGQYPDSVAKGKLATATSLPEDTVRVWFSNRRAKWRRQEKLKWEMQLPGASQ

In a further assay the target is PITX2 (Homo sapiens, UniProt Q99697 72-157).
Assay [16] concerns the target T2, PAX4 (Homo sapiens, UniProt O43316 9-242, F177Y).
T2 sequence: T1 sequence with F169Y, K192R

In assay [17] the target is PRRX1 (Homo sapiens, UniProt P54821 80-166, F113S).
Assay [18] has as its target HOXB6 (Homo sapiens, UniProt P17509 132-218, K202E).
Assay [19] concerns the target HOXA2 (Homo sapiens, UniProt O43364 129-215, R185T).
For assay [20], the target named is HOXA2 (Homo sapiens, UniProt O43364 129-215, R185K).
Assay [21] has as its target HOXA2 (Homo sapiens, UniProt O43364 129-215, Y150S).
Assay [22] concerns the target PRRX1 (Homo sapiens, UniProt P54821 80-166).
In assay [23] the target is HOXA2 (Homo sapiens, UniProt O43364 129-215).
For assay [24], the target named is HOXB6 (Homo sapiens, UniProt P17509 132-218).
In assay [25] the target is HOXC10 (Homo sapiens, UniProt Q9NYD6 254-340).
The target of assay [26] is HOXC10 (Homo sapiens, UniProt Q9NYD6 254-340, K271E).
The target in another assay is T3, SIX6 (Homo sapiens, UniProt O95475 114-200, T165P).
T3 sequence: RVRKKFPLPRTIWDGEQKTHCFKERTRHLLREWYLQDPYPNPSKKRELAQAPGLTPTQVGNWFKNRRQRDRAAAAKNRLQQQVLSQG

Consider 13 sequences from publication PMC11006913.

Numbering of substitutions follows the chain as printed.

Sequence of CRX (Homo sapiens, UniProt O43186 26-111) (O43186 26-111): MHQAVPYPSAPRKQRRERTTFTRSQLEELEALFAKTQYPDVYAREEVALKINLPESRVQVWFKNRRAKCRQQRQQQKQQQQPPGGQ
Sequence of CRX (Homo sapiens, UniProt O43186 26-111, E42D) (O43186 26-111 E42D): as the sequence (O43186 26-111) above, with E17D counted along it
Sequence of CRX (Homo sapiens, UniProt O43186 26-111, R41L) (O43186 26-111 R41L): as the sequence (O43186 26-111) above, with R16L counted along it
Sequence of HOXA7 (Homo sapiens, UniProt P31268 116-202, W177C) (P31268 116-202 W177C): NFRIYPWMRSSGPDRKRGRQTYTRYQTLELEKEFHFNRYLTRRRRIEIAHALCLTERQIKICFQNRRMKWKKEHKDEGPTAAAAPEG
Sequence of HOXA2 (Homo sapiens, UniProt O43364 129-215, R185K) (O43364 129-215 R185K): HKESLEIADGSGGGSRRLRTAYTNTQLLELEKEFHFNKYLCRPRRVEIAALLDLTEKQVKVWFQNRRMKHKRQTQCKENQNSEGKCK
Sequence of HOXA2 (Homo sapiens, UniProt O43364 129-215) (O43364 129-215): as the sequence (O43364 129-215 R185K) above, with K57R counted along it
Sequence of HOXA2 (Homo sapiens, UniProt O43364 129-215, Y150S) (O43364 129-215 Y150S): as the sequence (O43364 129-215 R185K) above, with Y22S, K57R counted along it
Sequence of HOXA2 (Homo sapiens, UniProt O43364 129-215, R185T) (O43364 129-215 R185T): as the sequence (O43364 129-215 R185K) above, with K57T counted along it
Sequence of HOXA7 (Homo sapiens, UniProt P31268 116-202) (P31268 116-202): as the sequence (P31268 116-202 W177C) above, with C62W counted along it
Sequence of HOXC10 (Homo sapiens, UniProt Q9NYD6 254-340, K271E) (Q9NYD6 254-340 K271E): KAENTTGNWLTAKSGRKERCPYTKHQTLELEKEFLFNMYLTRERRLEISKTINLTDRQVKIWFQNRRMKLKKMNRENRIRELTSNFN
Sequence of VAX1 (Homo sapiens, UniProt Q5SQQ9 86-172) (Q5SQQ9 86-172): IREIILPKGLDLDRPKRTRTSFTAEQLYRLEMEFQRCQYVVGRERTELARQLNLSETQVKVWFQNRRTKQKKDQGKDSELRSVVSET
Sequence of MSX2 (Homo sapiens, UniProt P35548 130-214, F161Y) (P35548 130-214 F161Y): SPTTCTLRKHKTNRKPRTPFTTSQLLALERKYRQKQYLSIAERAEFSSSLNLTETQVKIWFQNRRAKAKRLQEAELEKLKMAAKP
Sequence of HOXC10 (Homo sapiens, UniProt Q9NYD6 254-340) (Q9NYD6 254-340): as the sequence (Q9NYD6 254-340 K271E) above, with E18K counted along it
Sequence of MSX2 (Homo sapiens, UniProt P35548 130-214) (P35548 130-214): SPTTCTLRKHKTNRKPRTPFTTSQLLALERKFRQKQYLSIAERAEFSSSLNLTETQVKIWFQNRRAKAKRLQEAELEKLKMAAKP
Sequence of HOXB6 (Homo sapiens, UniProt P17509 132-218) (P17509 132-218): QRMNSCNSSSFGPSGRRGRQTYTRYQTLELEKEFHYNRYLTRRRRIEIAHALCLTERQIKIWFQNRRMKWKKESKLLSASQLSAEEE
Sequence of PROP1 (Homo sapiens, UniProt O75360 56-141, R99H) (O75360 56-141 R99H): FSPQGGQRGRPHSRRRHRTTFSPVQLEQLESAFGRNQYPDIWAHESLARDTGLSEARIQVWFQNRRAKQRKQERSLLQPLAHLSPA
Sequence of PRRX1 (Homo sapiens, UniProt P54821 80-166) (P54821 80-166): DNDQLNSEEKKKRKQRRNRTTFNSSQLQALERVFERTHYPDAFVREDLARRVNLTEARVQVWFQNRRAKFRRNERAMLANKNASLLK
Sequence of HOXB6 (Homo sapiens, UniProt P17509 132-218, K202E) (P17509 132-218 K202E): as the sequence (P17509 132-218) above, with K71E counted along it
Sequence of PRRX1 (Homo sapiens, UniProt P54821 80-166, F113S) (P54821 80-166 F113S): as the sequence (P54821 80-166) above, with F34S counted along it
Sequence of PROP1 (Homo sapiens, UniProt O75360 56-141, F88S) (O75360 56-141 F88S): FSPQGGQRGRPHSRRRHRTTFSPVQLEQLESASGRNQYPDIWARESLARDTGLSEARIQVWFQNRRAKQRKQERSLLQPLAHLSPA
Sequence of MSX2 (Homo sapiens, UniProt P35548 130-214, R199I) (P35548 130-214 R199I): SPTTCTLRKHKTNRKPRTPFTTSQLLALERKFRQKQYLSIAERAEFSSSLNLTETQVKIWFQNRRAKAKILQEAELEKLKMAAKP
Sequence of PROP1 (Homo sapiens, UniProt O75360 56-141) (O75360 56-141): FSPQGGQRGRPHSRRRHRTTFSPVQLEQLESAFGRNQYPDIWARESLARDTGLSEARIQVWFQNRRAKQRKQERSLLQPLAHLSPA
Sequence of VAX1 (Homo sapiens, UniProt Q5SQQ9 86-172, K157R) (Q5SQQ9 86-172 K157R): as the sequence (Q5SQQ9 86-172) above, with K72R counted along it
Sequence of VAX1 (Homo sapiens, UniProt Q5SQQ9 86-172, T142I) (Q5SQQ9 86-172 T142I): as the sequence (Q5SQQ9 86-172) above, with T57I counted along it

As to AGCGTCCG, the binding signal was 8.29 upbm affinity estimate (log intensity, higher = more binding, comparable within an allelic series) in the assay with CRX [1]; 8.2 upbm affinity estimate (log intensity, higher = more binding, comparable within an allelic series) with HOXA7 [2]; 8.33 upbm affinity estimate (log intensity, higher = more binding, comparable within an allelic series) in the assay with CRX [3]; 8.37 upbm affinity estimate (log intensity, higher = more binding, comparable within an allelic series) with HOXA7 [4]; 8.29 upbm affinity estimate (log intensity, higher = more binding, comparable within an allelic series) with CRX [5].

With GGTTAAAC, the binding signal in the assay with CRX [1] is 10.2 upbm affinity estimate (log intensity, higher = more binding, comparable within an allelic series); with CRX [3] it was 9.96 upbm affinity estimate (log intensity, higher = more binding, comparable within an allelic series).

Regarding GTGCCACA, the binding signal is 8.41 upbm affinity estimate (log intensity, higher = more binding, comparable within an allelic series) with CRX [1]; 8.34 upbm affinity estimate (log intensity, higher = more binding, comparable within an allelic series) in the assay with CRX [3]; 9.58 upbm affinity estimate (log intensity, higher = more binding, comparable within an allelic series) with MSX2 [6]; 9.65 upbm affinity estimate (log intensity, higher = more binding, comparable within an allelic series) with MSX2 [7]; 6.66 upbm affinity estimate (log intensity, higher = more binding, comparable within an allelic series) with PROP1 [8]; 6.7 upbm affinity estimate (log intensity, higher = more binding, comparable within an allelic series) with PROP1 [9]. For the same sequence, the binding signal in the assay with VAX1 [10] was 7.16 upbm affinity estimate (log intensity, higher = more binding, comparable within an allelic series); in the assay with PROP1 [11], 6.8 upbm affinity estimate (log intensity, higher = more binding, comparable within an allelic series); in the assay with MSX2 [12] it was 9.56 upbm affinity estimate (log intensity, higher = more binding, comparable within an allelic series); with VAX1 [13], 7.19 upbm affinity estimate (log intensity, higher = more binding, comparable within an allelic series); with CRX [5] it was 8.33 upbm affinity estimate (log intensity, higher = more binding, comparable within an allelic series); with VAX1 [14], 7.08 upbm affinity estimate (log intensity, higher = more binding, comparable within an allelic series).

ATTAATCC: the binding signal was 13.5 upbm affinity estimate (log intensity, higher = more binding, comparable within an allelic series) in the assay with CRX [1]; 11.6 upbm affinity estimate (log intensity, higher = more binding, comparable within an allelic series) with PAX4 [15]; 13.6 upbm affinity estimate (log intensity, higher = more binding, comparable within an allelic series) with CRX [3]; 13.4 upbm affinity estimate (log intensity, higher = more binding, comparable within an allelic series) in the assay with PITX2; 10.9 upbm affinity estimate (log intensity, higher = more binding, comparable within an allelic series) in the assay with PAX4 [16]; 13.5 upbm affinity estimate (log intensity, higher = more binding, comparable within an allelic series) with CRX [5].

Consider GGACCGCC, for which the binding signal is 8.02 upbm affinity estimate (log intensity, higher = more binding, comparable within an allelic series) with CRX [1]; 9.27 upbm affinity estimate (log intensity, higher = more binding, comparable within an allelic series) with PRRX1 [17]; 8.98 upbm affinity estimate (log intensity, higher = more binding, comparable within an allelic series) in the assay with HOXB6 [18]; 7.28 upbm affinity estimate (log intensity, higher = more binding, comparable within an allelic series) with HOXA2 [19]; 8.13 upbm affinity estimate (log intensity, higher = more binding, comparable within an allelic series) in the assay with CRX [3]; 7.63 upbm affinity estimate (log intensity, higher = more binding, comparable within an allelic series) with PITX2. In addition, the binding signal was 10.2 upbm affinity estimate (log intensity, higher = more binding, comparable within an allelic series) in the assay with HOXA2 [20]; 10.4 upbm affinity estimate (log intensity, higher = more binding, comparable within an allelic series) with HOXA2 [21]; 8.16 upbm affinity estimate (log intensity, higher = more binding, comparable within an allelic series) with CRX [5]; 9.42 upbm affinity estimate (log intensity, higher = more binding, comparable within an allelic series) with PRRX1 [22]; 7.23 upbm affinity estimate (log intensity, higher = more binding, comparable within an allelic series) in the assay with HOXA2 [23]; 9.08 upbm affinity estimate (log intensity, higher = more binding, comparable within an allelic series) with HOXB6 [24].

AGCTCAGC: the binding signal with CRX [1] was 9.88 upbm affinity estimate (log intensity, higher = more binding, comparable within an allelic series); in the assay with CRX [3], 9.76 upbm affinity estimate (log intensity, higher = more binding, comparable within an allelic series).

For ACTATCCG, the binding signal is 9.31 upbm affinity estimate (log intensity, higher = more binding, comparable within an allelic series) in the assay with CRX [1] and 9.26 upbm affinity estimate (log intensity, higher = more binding, comparable within an allelic series) in the assay with CRX [3].

In the case of GACCGACA, the binding signal with CRX [1] was 8.43 upbm affinity estimate (log intensity, higher = more binding, comparable within an allelic series); with HOXA7 [2], 8.51 upbm affinity estimate (log intensity, higher = more binding, comparable within an allelic series); with CRX [3], 8.36 upbm affinity estimate (log intensity, higher = more binding, comparable within an allelic series); in the assay with HOXA7 [4], 8.57 upbm affinity estimate (log intensity, higher = more binding, comparable within an allelic series); in the assay with CRX [5], 8.31 upbm affinity estimate (log intensity, higher = more binding, comparable within an allelic series).

Take CCGGGGCG: the binding signal in the assay with CRX [1] was 8.1 upbm affinity estimate (log intensity, higher = more binding, comparable within an allelic series); with HOXA2 [19], 7.04 upbm affinity estimate (log intensity, higher = more binding, comparable within an allelic series); with CRX [3] it was 8.23 upbm affinity estimate (log intensity, higher = more binding, comparable within an allelic series); with HOXA2 [20], 10 upbm affinity estimate (log intensity, higher = more binding, comparable within an allelic series); in the assay with HOXA2 [21], 10.3 upbm affinity estimate (log intensity, higher = more binding, comparable within an allelic series); with CRX [5] it was 8.38 upbm affinity estimate (log intensity, higher = more binding, comparable within an allelic series). Further, the binding signal in the assay with HOXA2 [23] was 7 upbm affinity estimate (log intensity, higher = more binding, comparable within an allelic series).

Take CGGCGTCC: the binding signal with CRX [1] was 7.94 upbm affinity estimate (log intensity, higher = more binding, comparable within an allelic series); with HOXC10 [25] it was 10 upbm affinity estimate (log intensity, higher = more binding, comparable within an allelic series); in the assay with CRX [3] it was 8 upbm affinity estimate (log intensity, higher = more binding, comparable within an allelic series); in the assay with HOXC10 [26] it was 10.1 upbm affinity estimate (log intensity, higher = more binding, comparable within an allelic series); with CRX [5], 8.06 upbm affinity estimate (log intensity, higher = more binding, comparable within an allelic series).

As to GCGGATCA, the binding signal with CRX [1] is 11.3 upbm affinity estimate (log intensity, higher = more binding, comparable within an allelic series); with SIX6, 9.3 upbm affinity estimate (log intensity, higher = more binding, comparable within an allelic series); with CRX [3], 11.2 upbm affinity estimate (log intensity, higher = more binding, comparable within an allelic series); with CRX [5], 10.8 upbm affinity estimate (log intensity, higher = more binding, comparable within an allelic series).

For the sequence AGGCCTTA, the binding signal is 10.1 upbm affinity estimate (log intensity, higher = more binding, comparable within an allelic series) with CRX [1] and 9.82 upbm affinity estimate (log intensity, higher = more binding, comparable within an allelic series) in the assay with CRX [3].

For ACTTTATC, the binding signal was 10.6 upbm affinity estimate (log intensity, higher = more binding, comparable within an allelic series) with CRX [1] and 10.4 upbm affinity estimate (log intensity, higher = more binding, comparable within an allelic series) with CRX [3].
